Measurements published in PubChem BioAssay (NCI).
The panel holds about 83,000 compounds, 20% with a hit somewhere; the sample as a whole holds those more often.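 How to read the values: 0–100, growth inhibition (40 = 60% inhibited); 0, no net growth; -100 to 0, cell death (-40 = 40% of starting cells died; -100 = all dead).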 The source made the active and inactive calls. The calls were made as follows: active = growth percent below 10; inactive = the rest.

Columns and labels:
Experiment in all cases: NCI-60 one-dose screen, 48 h (100 = growth as untreated, 0 = no growth, -100 = all killed)
Settings in all cases: 10 µM unless noted
SK-MEL-2 melanoma = tested on: SK-MEL-2 melanoma
EKVX NSCLC = tested on: EKVX NSCLC
SN12C renal = tested on: SN12C renal
UO-31 renal = tested on: UO-31 renal
TK-10 renal = tested on: TK-10 renal
ACHN renal = tested on: ACHN renal
CAKI-1 renal = tested on: CAKI-1 renal
A498 renal = tested on: A498 renal
CCRF-CEM leukemia = tested on: CCRF-CEM leukemia
MOLT-4 leukemia = tested on: MOLT-4 leukemia

Measured: growth

COc1ccc(C(=O)c2nccc3cc(OC)c(OC)cc23)cc1OC
inactive: SK-MEL-2 melanoma 108% | EKVX NSCLC 90.1% | SN12C renal 72.1% | UO-31 renal 82.8% | TK-10 renal 132% | ACHN renal 91.7% | CAKI-1 renal 75.8% | A498 renal 64.6% | CCRF-CEM leukemia 132% | MOLT-4 leukemia 103%

COc1ccccc1S(=O)Nc1ccccc1 (stereo not drawn)
inactive: SK-MEL-2 melanoma 82.5% | EKVX NSCLC 106% | SN12C renal 94.4% | UO-31 renal 85.9% | TK-10 renal 101% | ACHN renal 107% | CAKI-1 renal 98.2% | A498 renal 82.9% | CCRF-CEM leukemia 93.6% | MOLT-4 leukemia 103%

Cn1cc(-c2noc(-c3cn(C)c4ncc(F)cc34)n2)c2cc(Cl)ccc21
inactive: SK-MEL-2 melanoma 101% | EKVX NSCLC 47.1% | SN12C renal 40.8% | UO-31 renal 53.3% | TK-10 renal 28% | ACHN renal 10.2% | CAKI-1 renal 43.2% | A498 renal 69.2% | CCRF-CEM leukemia 99.7% | MOLT-4 leukemia 78.2%

CCOc1cc(/C=N\NC(=O)N/N=C/c2ccc(O)c(OCC)c2)ccc1O
inactive: SK-MEL-2 melanoma 49.8% | EKVX NSCLC 60.6% | SN12C renal 51.3% | UO-31 renal 59.1% | TK-10 renal 34.3% | ACHN renal 45.6% | CAKI-1 renal 37.9% | A498 renal 72.6% | CCRF-CEM leukemia 16.5% | MOLT-4 leukemia 31.1%

COc1cc2c(cc1OCCCCCOc1ccc(-n3c(C)nc4ccccc4c3=O)cc1)N=C[C@@H]1CCCN1C2=O
inactive: SN12C renal 12.7%
active: SK-MEL-2 melanoma -8.38% | EKVX NSCLC -26.5% | UO-31 renal 2.91% | TK-10 renal -28.2% | ACHN renal 9.23% | CAKI-1 renal 4.3% | A498 renal -71.9% | CCRF-CEM leukemia -38.3% | MOLT-4 leukemia -31.2%

CSc1nc(N)c(N=Nc2ccc(S(=O)(=O)Nc3nnc(C)s3)cc2)c(=O)[nH]1
inactive: SK-MEL-2 melanoma 113% | EKVX NSCLC 155% | SN12C renal 92.1% | TK-10 renal 108% | ACHN renal 102% | CAKI-1 renal 139% | A498 renal 97.7% | CCRF-CEM leukemia 128% | MOLT-4 leukemia 106%

COc1cc2c(=O)[nH]c3cc([N+](=O)[O-])ccc3c2cc1[N+](=O)[O-]
inactive: SK-MEL-2 melanoma 86.1% | EKVX NSCLC 48.3% | SN12C renal 52.6% | UO-31 renal 19.6% | TK-10 renal 52.1% | ACHN renal 21.8% | CAKI-1 renal 45.7% | CCRF-CEM leukemia 46.5%
active: A498 renal -2.09% | MOLT-4 leukemia 9.72%

Cc1cccc(/C=C2\N=C(c3ccccc3)N(c3ccc(S(N)(=O)=O)cc3)C2=O)c1
inactive: SK-MEL-2 melanoma 102% | EKVX NSCLC 92.1% | SN12C renal 91.8% | TK-10 renal 98.5% | ACHN renal 86.5% | CAKI-1 renal 86.2% | A498 renal 101% | CCRF-CEM leukemia 99.9% | MOLT-4 leukemia 90.3%

Cc1ccc(-c2cc(O)c(-c3ccc(C)cc3C)cc2O)c(C)c1
inactive: SK-MEL-2 melanoma 91.8% | EKVX NSCLC 56.6% | SN12C renal 68.9% | TK-10 renal 79.1% | ACHN renal 73.2% | CAKI-1 renal 39.7% | A498 renal 94.3% | CCRF-CEM leukemia 39.5% | MOLT-4 leukemia 31.7%

COc1ccc(C2CC(c3cc(OC)c(OC)c(OC)c3)=NN2C(C)=O)cc1OCC(=O)Nc1nc2ccc(C(F)(F)F)cc2s1 (stereo not drawn)
inactive: SK-MEL-2 melanoma 92.3% | EKVX NSCLC 83.4% | SN12C renal 63% | TK-10 renal 57.1% | ACHN renal 40.4% | CAKI-1 renal 57.9% | A498 renal 54.1% | CCRF-CEM leukemia 72.5% | MOLT-4 leukemia 60%

O=C(NCCCCCCCNC(=O)OCc1ccc2c(Cl)cc(Cl)c(O)c2n1)OCc1ccc2c(Cl)cc(Cl)c(O)c2n1
active: SK-MEL-2 melanoma -70.6% | EKVX NSCLC -45.8% | SN12C renal -76.5% | TK-10 renal -80.7% | ACHN renal -99.9% | CAKI-1 renal -93.4% | A498 renal -80.6% | CCRF-CEM leukemia 4.67% | MOLT-4 leukemia -2.43%

O=C(CCCCCCSc1nc(-c2ccc(Cl)cc2)cc(-c2ccc(Cl)cc2)n1)NO
inactive: SK-MEL-2 melanoma 92.7% | EKVX NSCLC 50.9% | SN12C renal 26.1% | TK-10 renal 30.7% | ACHN renal 15.5% | CAKI-1 renal 13.4% | A498 renal 81.8% | MOLT-4 leukemia 11.4%
active: CCRF-CEM leukemia 5.2%

Ic1ccc2[nH]cc(SSc3c[nH]c4ccc(I)cc34)c2c1
active: TK-10 renal -13.3% | CAKI-1 renal -6.92% | CCRF-CEM leukemia 8.16%
inactive: SK-MEL-2 melanoma 74% | EKVX NSCLC 23.5% | SN12C renal 42.1% | ACHN renal 16.5% | A498 renal 40.7% | MOLT-4 leukemia 13.2%
